Measurements from PubChem BioAssay (NCATS).
Records with an inconclusive call do not appear. Calls of active or inactive are those of the source. Calls follow the shape of the dose curve; as a rule, active = well fitted inhibition curve with a large enough effect; inconclusive = small, poorly fitted or top-dose-only effect; inactive = flat fitted curve, though single readings scatter.

Tested on: HACAT
Assay: qHTS assay to identify novel small-molecules to repurpose for Merkel cell carcinoma treatment (AID 1296009); also: nearly all actives have a fitted effect of over 60% in size
Settings: MCC and control cell lines, CellTiter-Glo viability, 72 h; at 44.8 µM (top of the series) unless noted
Summary of the method: (§1)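 After compound transfer in DMSO, plates were kept 72 hr at 37 degree celsius. Luminescent ATP signal from CellTiter-Glo served as viability measure, normalized against DMSO and no-cell controls.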

**Q.** For Cc1ncc([N+](=O)[O-])n1CC(O)CCl (configuration not stated), which outcome is on record?
**A.** inactive

**Q.** With C[C@H](NC(CCc1ccccc1)C(=O)O)C(=O)N1CCC[C@H]1C(=O)O (some centres not stated) as the compound, how does the outcome read?
**A.** inactive

**Q.** How did the outcome turn out when Oc1ccc(C(O)CNCCCCCCNCC(O)c2ccc(O)c(O)c2)cc1O (configuration not stated) was run?
**A.** inactive

**Q.** With CCCCC(CC)COC(=O)c1ccccc1O (configuration not stated) as the compound, how does the outcome read?
**A.** inactive

**Q.** With N[C@H](C(=O)O)c1ccc(O)cc1 as the compound, how does the outcome read?
**A.** inactive [at 17.4 µM]

**Q.** NC(=O)NC(=O)Cc1ccccc1 was tested. Which outcome did it give?
**A.** inactive

**Q.** C#CCN(C)Cc1ccccc1 was tested. Which outcome did it give?
**A.** inactive

**Q.** NS(=O)(=O)c1cc2c(cc1C(F)(F)F)NC(Cc1ccccc1)NS2(=O)=O (configuration not stated) was tested. Which outcome did it give?
**A.** inactive

**Q.** How did the outcome turn out when O=C1N=C(O)CN1/N=C/c1ccc(-c2ccc([N+](=O)[O-])cc2)o1 was run?
**A.** inactive

**Q.** Which outcome does the source give for CCCCCCCCCCCCCCCCCCOCC(O)CO (configuration not stated) here?
**A.** inactive

**Q.** How did the outcome turn out when NCCNCCNCCNCCN was run?
**A.** inactive [at 9.27 µM]

**Q.** With CN(C)CCCO[C@@H]1[C@H]2OC(C)(C)O[C@H]2O[C@@H]1C(O)CO (some centres not stated) as the compound, how does the outcome read?
**A.** inactive

**Q.** For OC[C@H]1O[C@@H](O[C@@H]2[C@@H](CO)O[C@](O)(CO)[C@H]2O)[C@H](O)[C@@H](O)[C@H]1O, which outcome is on record?
**A.** inactive

**Q.** N[C@@H](CSSC[C@H](N)C(=O)O)C(=O)O was tested. Which outcome did it give?
**A.** inactive [at 0.588 µM]

**Q.** Which outcome does the source give for CC1(C)CO[C@@H](CC(=O)O)CN1 here?
**A.** inactive

**Q.** With CC1=C(C/C=C(\C)CCC[C@H](C)CCC[C@H](C)CCCC(C)C)C(=O)c2ccccc2C1=O as the compound, how does the outcome read?
**A.** inactive

**Q.** Which outcome does the source give for COc1cc(C(=O)N2CCOCC2)cc(OC)c1OC here?
**A.** inactive

**Q.** How did the outcome turn out when CC(=O)Nc1ccc(/C=N/NC(N)=S)cc1 was run?
**A.** inactive

**Q.** For O=C1OC(OC(=O)c2cccnc2Nc2cccc(C(F)(F)F)c2)c2ccccc21 (configuration not stated), which outcome is on record?
**A.** inactive

**Q.** With O=C(O)CN1C(=O)c2cccc3cccc(c23)C1=O as the compound, how does the outcome read?
**A.** inactive

**Q.** For CN1[C@@H]2CC[C@H]1CC(OC(=O)C(O)c1ccccc1)C2 (some centres not stated), which outcome is on record?
**A.** inactive

**Q.** Which outcome does the source give for O=C(Oc1ccccc1C(=O)O)c1ccccc1O here?
**A.** inactive

**Q.** Which outcome does the source give for CCN(CC)CCOC(=O)C1(C2CCCCC2)CCCCC1 here?
**A.** inactive

**Q.** For Cc1cc(O)cc2c1O[C@](C)(CCC[C@H](C)CCC[C@H](C)CCCC(C)C)CC2, which outcome is on record?
**A.** inactive

**Q.** How did the outcome turn out when O=S(=O)(O)c1cc(I)c(O)c2ncccc12 was run?
**A.** inactive

**Q.** With Cc1ncc(COP(=O)(O)O)c(C=O)c1O as the compound, how does the outcome read?
**A.** inactive

**Q.** For O=C(O)COc1nn(Cc2ccccc2)c2ccccc12, which outcome is on record?
**A.** inactive

**Q.** With CCCc1c(OCCCCc2nn[nH]n2)ccc(C(C)=O)c1O as the compound, how does the outcome read?
**A.** inactive

**Q.** NC1CCN(c2cccc(Cl)n2)CC1 was tested. Which outcome did it give?
**A.** inactive

**Q.** With Nc1cc(=O)[nH]c(N)n1 as the compound, how does the outcome read?
**A.** inactive

**Q.** CC(O)COc1ccccc1 (configuration not stated) was tested. Which outcome did it give?
**A.** inactive

**Q.** Which outcome does the source give for O=C1O[C@H](CO)[C@@H](O)[C@H](O)[C@H]1O here?
**A.** inactive

**Q.** How did the outcome turn out when NC(CSCC(=O)O)C(=O)O (configuration not stated) was run?
**A.** inactive

Tested on: HEK293T
Assay: as above
Settings: MCC and control cell lines, CellTiter-Glo viability, 72 h; at 44.8 µM (top of the series) unless noted
Summary of the method: as §1

**Q.** Cc1ncc([N+](=O)[O-])n1CC(O)CCl (configuration not stated) was tested. Which outcome did it give?
**A.** inactive

**Q.** With C[C@@H]1CCN(C(=O)[C@H](CCCN=C(N)N)NS(=O)(=O)c2cccc3c2NC[C@H](C)C3)[C@@H](C(=O)O)C1 as the compound, how does the outcome read?
**A.** inactive

**Q.** Oc1ccc(C(O)CNCCCCCCNCC(O)c2ccc(O)c(O)c2)cc1O (configuration not stated) was tested. Which outcome did it give?
**A.** inactive

**Q.** CCCCC(CC)COC(=O)c1ccccc1O (configuration not stated) was tested. Which outcome did it give?
**A.** inactive

**Q.** With N[C@H](C(=O)O)c1ccc(O)cc1 as the compound, how does the outcome read?
**A.** inactive [at 17.4 µM]

**Q.** How did the outcome turn out when NC(=O)NC(=O)Cc1ccccc1 was run?
**A.** inactive

**Q.** NS(=O)(=O)c1cc2c(cc1C(F)(F)F)NC(Cc1ccccc1)NS2(=O)=O (configuration not stated) was tested. Which outcome did it give?
**A.** inactive

**Q.** CCCCCCCCCCCCCCCCCCOCC(O)CO (configuration not stated) was tested. Which outcome did it give?
**A.** inactive

**Q.** With NCCNCCNCCNCCN as the compound, how does the outcome read?
**A.** inactive [at 9.27 µM]

**Q.** For CN(C)CCCO[C@@H]1[C@H]2OC(C)(C)O[C@H]2O[C@@H]1C(O)CO (some centres not stated), which outcome is on record?
**A.** inactive

**Q.** For OC[C@H]1O[C@@H](O[C@@H]2[C@@H](CO)O[C@](O)(CO)[C@H]2O)[C@H](O)[C@@H](O)[C@H]1O, which outcome is on record?
**A.** inactive

**Q.** For N[C@@H](CSSC[C@H](N)C(=O)O)C(=O)O, which outcome is on record?
**A.** inactive [at 0.588 µM]

**Q.** For CC1(C)CO[C@@H](CC(=O)O)CN1, which outcome is on record?
**A.** inactive

**Q.** Which outcome does the source give for CC1=C(C/C=C(\C)CCC[C@H](C)CCC[C@H](C)CCCC(C)C)C(=O)c2ccccc2C1=O here?
**A.** inactive

**Q.** For CCCCC/C(C=O)=C\c1ccccc1, which outcome is on record?
**A.** inactive

**Q.** For O=C1OC(OC(=O)c2cccnc2Nc2cccc(C(F)(F)F)c2)c2ccccc21 (configuration not stated), which outcome is on record?
**A.** inactive

**Q.** With O=C(O)CN1C(=O)c2cccc3cccc(c23)C1=O as the compound, how does the outcome read?
**A.** inactive

**Q.** Which outcome does the source give for O=C(Oc1ccccc1C(=O)O)c1ccccc1O here?
**A.** inactive

**Q.** CC(COc1ccccc1)NC(C)C(O)c1ccc(O)cc1 (configuration not stated) was tested. Which outcome did it give?
**A.** inactive

**Q.** O=S(=O)(O)c1cc(I)c(O)c2ncccc12 was tested. Which outcome did it give?
**A.** inactive

**Q.** For Cc1ncc(COP(=O)(O)O)c(C=O)c1O, which outcome is on record?
**A.** inactive

**Q.** How did the outcome turn out when CO/N=C(\C(=O)N[C@@H]1C(=O)N2C(C(=O)O)=C(CSc3nc(=O)c(O)nn3C)CS[C@H]12)c1csc(N)n1 was run?
**A.** inactive

**Q.** For O=C(O)COc1nn(Cc2ccccc2)c2ccccc12, which outcome is on record?
**A.** inactive

**Q.** For CCCc1c(OCCCCc2nn[nH]n2)ccc(C(C)=O)c1O, which outcome is on record?
**A.** inactive

**Q.** With COc1ccc2cc1Oc1cc3c(cc1OC)CC[N+](C)(C)[C@H]3Cc1ccc(cc1)Oc1c(OC)c(OC)cc3c1[C@@H](C2)[N+](C)(C)CC3 as the compound, how does the outcome read?
**A.** inactive

**Q.** How did the outcome turn out when CC(O)COc1ccccc1 (configuration not stated) was run?
**A.** inactive

**Q.** CC1CC(OC(=O)C(O)c2ccccc2)CC(C)(C)N1C (configuration not stated) was tested. Which outcome did it give?
**A.** inactive

**Q.** How did the outcome turn out when O=C1O[C@H](CO)[C@@H](O)[C@H](O)[C@H]1O was run?
**A.** inactive

**Q.** NC(CSCC(=O)O)C(=O)O (configuration not stated) was tested. Which outcome did it give?
**A.** inactive
